# Screening results (PubChem BioAssay)
# In the library only some 5.7% were active in any assay of this set; here they are far more common.
# hcDAF12 agonist: activators of H. contortus DAF-12 nuclear receptor. HEK293 hcDAF-12 lit1-tk-luc reporter, luminescence; 0% DMSO, 100% Δ7-dafachronic acid. activation, % at 6.8 µM. 370,000 tested, 1.4% active. AID 652067;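 active = activation above the mean of all tested compounds plus 3 SD, cut at about 5.5% in these data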
# AHR act: activators of human aryl hydrocarbon receptor | 320,000 tested, 2.5% active | AHR-responsive luciferase reporter cells, luminescence | AID 2796 | P35869 | activation, % at 5 µM; in the data active = activation above about 47%
# DAX1 inh-1: inhibitors of DAX1 repression of SF-1 activated StAR promoter; HEK293T StAR-luciferase reporter, SF-1/DAX-1 repression relief; inhibition, % at 6.8 µM; 370,000 tested, 1.1% active; AID 652010;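 active = inhibition above the mean over all tested compounds plus 3 SD, cut at about 3.6% in these data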;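 also: higher inhibition means more luminescence from relief of DAX-1 repression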
# ssDAF12 agonist: activates DAF-12 receptor from parasite S. stercoralis | HEK293 ssDAF-12/GRIP1 lit1-tk-luc reporter, luminescence; % of 3 µM dafachronic acid response | 370,000 tested, 1% active | AID 652126 | activation, % at 6.8 µM;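 active = activation above the mean over all tested compounds plus 3 SD, cut at about 0.9% in these data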
# DAX1 inh-2: inhibitors of human orphan nuclear receptor DAX1 (NR0B1) | inhibition, % at 6.75 µM | 340,000 tested, 0.99% active | HEK293 Gal4-DAX1 luciferase reporter, luminescence | P51843 | AID 504766;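 active = inhibition above the mean over all tested compounds plus 3 SD, cut at about 4.2% in these data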;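 also: inhibition shows as a rise in luminescence from relieved DAX1 repression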
# Target sequence (P51843 207-470 limits assumed): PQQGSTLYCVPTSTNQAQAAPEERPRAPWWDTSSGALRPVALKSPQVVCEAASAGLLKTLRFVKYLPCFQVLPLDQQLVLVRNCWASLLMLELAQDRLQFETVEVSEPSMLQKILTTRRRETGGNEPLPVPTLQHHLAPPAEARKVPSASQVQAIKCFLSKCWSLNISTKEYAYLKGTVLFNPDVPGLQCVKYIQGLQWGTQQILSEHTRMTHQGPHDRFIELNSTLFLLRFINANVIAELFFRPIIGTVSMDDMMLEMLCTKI
# hgDAF12 agonist: hgDAF-12 agonism, primary luciferase screen. 370,000 tested, 1.8% active. AID 687014. HEK293 GAL4-hgDAF12 UAS-luciferase reporter, agonist luminescence; normalized to butyrate control. activation, % at 6.8 µM;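 active = activation above a cutoff set at the mean of all screened compounds plus 3 SD, cut at about 10% in these data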
# LXRb hcDAF ctr: counter-screen for hcDAF-12 agonists: agonists of human LXR-beta. 3,400 tested, under 10 active. shares compounds with hcDAF12 agonist. HEK293 Gal4-LXR tk-luc reporter, luminescence, 24 h; normalized: DMSO 0%, positive control 100%. activation, % at 6.8 µM. AID 743027;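 active = mean percent activation of the reporter above a cutoff set as the average over tested compounds plus their standard deviation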
# hcDAF12 ag: hcDAF-12 agonism, confirmation assay | shares compounds with hcDAF12 agonist | HEK293 hcDAF-12 lit1-tk-luc reporter, luminescence; % of Δ7-dafachronic acid response | activation, % at 6.8 µM | 3,400 tested, 61% active;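 active = mean activation across triplicate tests above the threshold derived from the earlier primary screen, cut at about 5.5% in these data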
# Hits are given with their value; n = inactive; x = no result shown.
SMILES,hcDAF12 agonist,AHR act,DAX1 inh-1,ssDAF12 agonist,DAX1 inh-2,hgDAF12 agonist,LXRb hcDAF ctr,hcDAF12 ag
Cn1c(CC(=O)Nc2ccccc2)c(Sc2ccccc2)c2ccccc21,7.5,n,n,n,n,n,n,n
Cc1ccc2c(c1)Sc1c(ccc3ccccc13)N2,14,n,n,3.2,4.8,21,n,8.0
COc1ccccc1C(=O)NNC(=O)c1cccc(O)c1,10.3,n,n,2.6,n,n,n,15.0
C(=N\N=C\c1ccccn1)/c1ccccn1,n,n,n,n,n,n,x,x
Oc1c(Cl)cc(Cl)cc1C=Nc1cc(C(F)(F)F)ccc1N1CCc2ccccc2C1,20.7,68.3,n,3.2,n,20.3,n,16.3
CON(C)S(=O)(=O)NC(=O)C1=C(N2CCCC2)COC1=O,n,n,n,n,n,n,x,x
CCN(CC)CCn1c(NC(=O)c2ccc(C)cc2)nc2ccccc21,10.7,n,n,1.0,n,n,n,n
COc1ccc(C(=O)N/C(=C\c2cn(C)c3ccccc23)C(=O)NCCCn2ccnc2)cc1,n,n,n,n,n,n,x,x
CCn1c(=O)n(CC)c2cc(N3CCCC3)c(NC(=O)c3cc(Cl)ccc3OC)cc21,n,n,n,n,n,n,x,x
Clc1ccccc1-c1nnc(-c2cccnc2)o1,n,n,n,n,n,n,x,x
Cc1cccc(N2CN=c3s/c(=C\c4ccccn4)c(=O)n3C2)c1,10,n,n,n,n,n,n,n
COc1cccc(C2=Nc3cccc4cccc(c34)N2)c1,11,n,n,n,n,n,n,n
CN(C)c1ccc(N=Cc2nc(-c3ccccc3)oc2OC(=O)c2ccccc2)cc1,6.8,49,n,n,n,13,n,n
CCOC(=O)c1ccc2c(c1)NCc1cccc(OC)c1O2,6.6,n,n,1.1,n,13.0,n,7.9
Cn1c(=O)[nH]c(=O)c2c1nc(N)n2Cc1ccccc1,n,n,n,n,n,n,x,x
Cc1ccc(NC(=O)CSc2nsc(SCC(=O)Nc3ccc(C)cc3C)c2C#N)c(C)c1,n,n,n,n,n,n,x,x
CNc1cc([N+](=O)[O-])ccc1N/C=C/C(=O)c1ccc2c(c1)OCO2,n,n,n,n,n,n,x,x
CCN(CC)c1ccc(/C=N\NC(N)=O)cc1,n,n,n,n,n,n,x,x
Cn1ncc(Cl)c1C(=O)Nc1nc2ccc(Cl)cc2s1,8.5,59.6,n,1.1,n,12.2,n,10.2
O=C(CN1C(=O)C2CC=CCC2C1=O)Nc1ccccc1N1CCCC1 (stereo not given),n,n,n,n,n,n,x,x
CCc1ccccc1NC1Nc2cc(C)nn2S1 (stereo not given),n,n,n,n,n,n,x,x
Cc1ccc2nc(/C(C#N)=N/O)[nH]c2c1,n,n,n,n,n,n,x,x
COc1ccccc1C(=O)NNC(=O)c1ccc(NS(=O)(=O)c2cccs2)cc1,10.2,n,n,n,n,n,n,6.4
CCOC(=O)c1c(C)nc(-c2ccccc2)nc1N,9.2,n,n,1.5,4.8,15.6,n,13.9
CN(C(=O)c1cccc(NC(=O)Cc2ccc(NC(=O)C3CCCN(C(=O)C4CCCCC4)C3)cc2)c1)C1CCC1 (stereo not given),n,x,n,n,n,n,x,x
SMILES,hcDAF12 agonist,AHR act,DAX1 inh-1,ssDAF12 agonist,DAX1 inh-2,hgDAF12 agonist,LXRb hcDAF ctr,hcDAF12 ag
N#CCn1c2ccccc2c2nc3ccccc3nc21,n,n,n,n,n,n,x,x
C/C(=N/N=C(/C)c1cccs1)c1cccs1,8.3,n,n,1.1,6.1,16,n,11
CCCN1CCN(S(=O)(=O)c2ccc(-c3cc(C)no3)s2)CC1,n,n,n,n,n,n,x,x
C[C@H](O)[C@@H]1C(=O)N2CCc3c([nH]c4ccccc34)[C@@H]2C[C@@H]1N(C)S(=O)(=O)c1ccccc1,n,x,n,n,n,n,x,x
CCN(CC)c1ccc(/C=N/N2C(=O)c3ccccc3C2=O)c(O)c1,6.6,n,n,n,n,n,n,n
CN(C)c1ccc(/C=N/NC(=O)CNC(=O)c2ccco2)cc1,n,n,n,n,n,n,x,x
Fc1ccccc1-c1nc2ncccc2o1,n,n,n,n,n,n,x,x
CCCc1nc2ccccc2c(=O)n1/N=C/c1ccccc1O,n,n,n,n,n,n,x,x
CN(C)CCCNc1nc2cc(-c3ccsc3)sc2c(=O)n1C,n,x,n,n,x,n,x,x
O=C(NN=Cc1cccc(OCc2ccccc2)c1)c1cc(-c2ccc(Cl)cc2)n[nH]1,n,x,n,n,x,n,x,x
COc1ccc(OCC(=O)N2CCN(C(=O)c3ccc(F)cc3)CC2)cc1,n,n,n,n,n,n,x,x
CCC(C#Cc1ccccc1)N(C)C(N)=NC(=O)/C=C/c1ccccc1 (stereo not given),n,x,x,n,x,n,x,x
Cc1ccc(NC(=O)COC(=O)/C=C/c2c(C)nn(-c3ccc(F)cc3)c2Cl)cc1F,n,n,n,n,n,n,x,x
O=C(CSc1ccc2nnc(-c3ccccn3)n2n1)Nc1ccc2c(c1)OCCO2,n,n,n,n,n,n,x,x
CNc1cc([N+](=O)[O-])ccc1N/C=C/C(=O)c1cccs1,8.9,74,n,n,n,n,n,n
CN(C)CCn1c(NC(=O)c2ccc(Cl)cc2)nc2ccccc21,7.1,n,3.8,n,n,n,n,9.9
CN1CCN(CCCNC(=O)Cn2nc(-c3ccccc3)ccc2=O)CC1,8.5,n,n,n,n,n,n,n
Cc1ccc(O)c(-c2cc(-c3ccc(F)cc3)no2)c1,18.6,n,n,4.0,7.7,19.6,n,18.1
CC(=O)Nc1ccc(S(=O)(=O)NC2CC(=O)N(c3ccc(C)c(C)c3)C2)cc1 (stereo not given),n,n,n,n,n,n,x,x
Oc1cccc(-c2nnc(-c3cccc(O)c3)nn2)c1,11.9,x,4.1,2.3,n,n,n,16.8
COc1ccccc1NS(=O)(=O)c1ccc(C(=O)NCC(c2cccs2)N2CCOCC2)cc1 (stereo not given),n,n,n,n,n,n,x,x
Cc1c(C#N)c(=O)c(-[n+]2ccccc2)c([S-])n1-c1ccc(Cl)cc1,7.3,n,n,n,n,n,n,n
Nc1ccccc1-n1cccc1,15,56,n,1.6,x,n,n,n
Cc1oc(-c2nc3ccccc3n2C)cc1C(=O)c1ccccc1,11,n,n,1.2,n,n,n,13
O=[N+]([O-])c1ccccc1CSc1nc2ccccc2o1,6.7,48.3,n,n,n,n,n,n
O=S(=O)(Nc1ccn(-c2ccccc2)n1)c1ccc(Br)cc1,7.3,n,n,n,n,n,n,n
COCCCn1c(=O)c2ccccc2n(CC(=O)NC2CCCCC2)c1=O,n,n,n,n,n,n,x,x
